Common to all, as to assay: DAPPL (digital affinity profiling via proximity ligation, sequencing); 10 mM Tris-HCl pH 7.5, 50 mM NaCl, 1 mM DTT, 4% glycerol, room temperature, 30 min; GST-TFs on glutathione beads, 16-mer random dsDNA library, 0.1% formaldehyde crosslink after washing; high values mean tight binding
Holding throughout (settings): protein: recombinant; tags: N-terminal GST; dsDNA, one strand shown

One assay has as its target T1, ERF (Homo sapiens, UniProt P50548 1-548).
T1 sequence: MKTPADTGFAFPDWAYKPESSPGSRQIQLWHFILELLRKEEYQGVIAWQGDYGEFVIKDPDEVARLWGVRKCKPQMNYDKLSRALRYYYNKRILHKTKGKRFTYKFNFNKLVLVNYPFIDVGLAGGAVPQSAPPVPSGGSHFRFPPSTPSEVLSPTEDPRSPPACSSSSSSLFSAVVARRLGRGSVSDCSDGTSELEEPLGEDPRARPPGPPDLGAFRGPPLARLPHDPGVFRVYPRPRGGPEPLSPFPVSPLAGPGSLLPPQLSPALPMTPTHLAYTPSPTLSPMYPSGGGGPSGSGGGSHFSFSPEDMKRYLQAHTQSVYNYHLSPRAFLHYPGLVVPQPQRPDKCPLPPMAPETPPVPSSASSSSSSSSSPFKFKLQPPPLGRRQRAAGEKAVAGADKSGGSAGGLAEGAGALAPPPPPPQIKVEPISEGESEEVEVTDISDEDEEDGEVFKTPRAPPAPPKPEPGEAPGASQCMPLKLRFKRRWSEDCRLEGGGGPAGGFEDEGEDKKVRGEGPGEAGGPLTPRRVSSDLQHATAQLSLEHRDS
In outline: (§1)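 Beads coated with glutathione captured GST-fused human transcription factors that had been expressed in yeast, and the factors were then given DNA barcodes and pooled with a tag-only sample. The pools were incubated with 200 nmole of a random double-stranded 16-mer DNA library in Tris/NaCl/DTT/glycerol buffer for 30 min at room temperature, washed, crosslinked with 0.1% formaldehyde and proximity-ligated with BsaI/T4 ligase at 37 °C for 1 h. PCR amplification and Illumina NextSeq500 sequencing came last. Binding signal is each hexamer's read frequency for a factor divided by its frequency for the tag-only sample.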

Another assay addresses T2, ETV3L (Homo sapiens, UniProt Q6ZN32 1-361).
T2 sequence: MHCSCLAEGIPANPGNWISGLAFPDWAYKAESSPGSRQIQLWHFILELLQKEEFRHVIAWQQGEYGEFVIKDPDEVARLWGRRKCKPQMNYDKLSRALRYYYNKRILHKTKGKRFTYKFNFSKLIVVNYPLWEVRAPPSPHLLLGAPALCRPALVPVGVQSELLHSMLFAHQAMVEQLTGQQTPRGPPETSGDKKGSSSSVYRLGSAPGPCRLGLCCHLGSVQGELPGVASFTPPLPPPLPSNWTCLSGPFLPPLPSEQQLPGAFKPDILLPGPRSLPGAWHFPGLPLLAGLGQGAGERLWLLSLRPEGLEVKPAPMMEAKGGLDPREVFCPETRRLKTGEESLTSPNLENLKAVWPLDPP
In short, it runs like this:
as §1

Another assay addresses T3, ETS2 (Homo sapiens, UniProt P15036 1-469).
T3 sequence: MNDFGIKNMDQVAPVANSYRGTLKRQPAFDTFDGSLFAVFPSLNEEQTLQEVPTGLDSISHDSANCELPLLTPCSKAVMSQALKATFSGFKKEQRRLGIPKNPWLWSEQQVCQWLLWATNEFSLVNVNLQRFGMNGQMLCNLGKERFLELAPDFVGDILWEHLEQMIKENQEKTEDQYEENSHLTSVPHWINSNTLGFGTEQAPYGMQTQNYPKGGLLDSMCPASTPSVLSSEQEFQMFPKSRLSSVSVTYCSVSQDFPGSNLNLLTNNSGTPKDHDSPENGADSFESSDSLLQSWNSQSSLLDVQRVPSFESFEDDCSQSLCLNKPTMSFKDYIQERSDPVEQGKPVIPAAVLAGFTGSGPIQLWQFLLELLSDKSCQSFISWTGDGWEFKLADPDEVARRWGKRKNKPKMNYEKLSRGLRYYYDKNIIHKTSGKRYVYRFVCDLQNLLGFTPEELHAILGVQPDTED
In short, it runs like this: as §1

The next assay deals with T4, SPDEF (Homo sapiens, UniProt O95238 1-335).
T4 sequence: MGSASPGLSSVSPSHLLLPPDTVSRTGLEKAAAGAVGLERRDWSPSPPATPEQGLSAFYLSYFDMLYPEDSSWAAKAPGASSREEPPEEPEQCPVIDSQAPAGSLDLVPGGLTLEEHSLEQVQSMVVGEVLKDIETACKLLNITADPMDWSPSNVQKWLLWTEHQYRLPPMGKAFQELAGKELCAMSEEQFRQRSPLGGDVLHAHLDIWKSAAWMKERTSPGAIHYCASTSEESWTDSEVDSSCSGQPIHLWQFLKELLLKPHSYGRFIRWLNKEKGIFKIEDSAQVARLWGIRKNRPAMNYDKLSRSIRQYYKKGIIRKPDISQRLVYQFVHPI
In short, it runs like this: as §1

Another assay has as its target T5, ETV7 (Homo sapiens, UniProt Q9Y603 1-341).
T5 sequence: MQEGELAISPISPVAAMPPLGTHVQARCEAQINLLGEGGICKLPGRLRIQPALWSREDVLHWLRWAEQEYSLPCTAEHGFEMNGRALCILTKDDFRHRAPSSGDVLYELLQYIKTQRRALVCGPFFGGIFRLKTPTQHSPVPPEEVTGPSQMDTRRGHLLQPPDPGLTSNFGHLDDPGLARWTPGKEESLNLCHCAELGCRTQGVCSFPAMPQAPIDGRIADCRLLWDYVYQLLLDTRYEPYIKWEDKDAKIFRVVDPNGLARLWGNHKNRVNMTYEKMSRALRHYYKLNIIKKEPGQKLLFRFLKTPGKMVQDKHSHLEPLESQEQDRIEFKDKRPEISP
In short, it runs like this: as §1

The next assay addresses T6, ELF5 (Homo sapiens, UniProt Q9UKW6-2 1-255).
T6 sequence: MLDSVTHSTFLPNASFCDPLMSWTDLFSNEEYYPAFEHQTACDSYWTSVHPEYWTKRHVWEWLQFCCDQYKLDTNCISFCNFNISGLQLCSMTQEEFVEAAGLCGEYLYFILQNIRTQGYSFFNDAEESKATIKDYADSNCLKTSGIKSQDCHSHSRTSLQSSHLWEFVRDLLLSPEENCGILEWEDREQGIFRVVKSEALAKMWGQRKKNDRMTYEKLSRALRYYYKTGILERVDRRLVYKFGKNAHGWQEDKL
In outline: as §1

A further assay concerns the target T7, ETV3 (Homo sapiens, UniProt P41162-2 1-143).
T7 sequence: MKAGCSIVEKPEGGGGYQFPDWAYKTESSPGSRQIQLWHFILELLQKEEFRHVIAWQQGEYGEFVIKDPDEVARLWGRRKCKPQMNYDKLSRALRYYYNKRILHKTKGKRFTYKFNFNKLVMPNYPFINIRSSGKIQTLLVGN
In short, it runs like this: as §1

For a further assay, the target named is ETV6 (Homo sapiens, UniProt P41212 1-452). In outline:
as §1

Sequence of ETV6 (P41212 whole entry): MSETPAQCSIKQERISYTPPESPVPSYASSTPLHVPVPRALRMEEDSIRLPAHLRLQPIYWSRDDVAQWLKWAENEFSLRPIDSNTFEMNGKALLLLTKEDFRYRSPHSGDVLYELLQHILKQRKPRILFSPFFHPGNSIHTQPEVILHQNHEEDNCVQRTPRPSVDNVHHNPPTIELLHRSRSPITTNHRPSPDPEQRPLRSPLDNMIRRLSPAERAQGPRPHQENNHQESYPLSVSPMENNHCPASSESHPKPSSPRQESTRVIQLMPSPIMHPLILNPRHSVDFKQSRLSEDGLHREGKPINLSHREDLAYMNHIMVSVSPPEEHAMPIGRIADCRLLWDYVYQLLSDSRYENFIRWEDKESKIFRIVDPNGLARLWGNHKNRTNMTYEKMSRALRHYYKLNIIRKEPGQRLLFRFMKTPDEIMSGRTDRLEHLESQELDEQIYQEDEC

Regarding TGGCAA, the binding signal with ERF is 1.21 fold enrichment (6-mer frequency, TF over GST control); with ETV3L, 1.23 fold enrichment (6-mer frequency, TF over GST control); with ETS2, 1.14 fold enrichment (6-mer frequency, TF over GST control); with SPDEF, 1 fold enrichment (6-mer frequency, TF over GST control); in the assay with ETV7 it was 1.16 fold enrichment (6-mer frequency, TF over GST control); in the assay with ELF5, 1.16 fold enrichment (6-mer frequency, TF over GST control). Also, the binding signal with ETV3 was 1.12 fold enrichment (6-mer frequency, TF over GST control); with ETV6, 1.28 fold enrichment (6-mer frequency, TF over GST control).

On to ACTACA, for which the binding signal was 1.13 fold enrichment (6-mer frequency, TF over GST control) with ERF; 1.22 fold enrichment (6-mer frequency, TF over GST control) with ETV3L; 1.15 fold enrichment (6-mer frequency, TF over GST control) in the assay with ETS2; 1.28 fold enrichment (6-mer frequency, TF over GST control) in the assay with SPDEF; 1.11 fold enrichment (6-mer frequency, TF over GST control) with ETV7; 1.24 fold enrichment (6-mer frequency, TF over GST control) in the assay with ELF5. Further, the binding signal with ETV3 was 1.19 fold enrichment (6-mer frequency, TF over GST control); with ETV6, 1.19 fold enrichment (6-mer frequency, TF over GST control).

Turning to AAACTT, the binding signal is 1.36 fold enrichment (6-mer frequency, TF over GST control) with ERF; 1.24 fold enrichment (6-mer frequency, TF over GST control) with ETV3L; 1.32 fold enrichment (6-mer frequency, TF over GST control) in the assay with ETS2; 1.1 fold enrichment (6-mer frequency, TF over GST control) with SPDEF; 1.22 fold enrichment (6-mer frequency, TF over GST control) with ETV7; 1.43 fold enrichment (6-mer frequency, TF over GST control) in the assay with ELF5. For the same sequence, the binding signal is 1.34 fold enrichment (6-mer frequency, TF over GST control) in the assay with ETV3 and 1.29 fold enrichment (6-mer frequency, TF over GST control) with ETV6.

On to TAACTC, for which the binding signal with ERF is 1.29 fold enrichment (6-mer frequency, TF over GST control); with ETV3L it was 1.12 fold enrichment (6-mer frequency, TF over GST control); with ETS2, 1.25 fold enrichment (6-mer frequency, TF over GST control); with SPDEF, 1.23 fold enrichment (6-mer frequency, TF over GST control); with ETV7, 1.22 fold enrichment (6-mer frequency, TF over GST control); in the assay with ELF5 it was 1.16 fold enrichment (6-mer frequency, TF over GST control). The binding signal with ETV3 was 1.25 fold enrichment (6-mer frequency, TF over GST control); with ETV6, 1.3 fold enrichment (6-mer frequency, TF over GST control).

As for TGATGT, the binding signal in the assay with ERF is 1.16 fold enrichment (6-mer frequency, TF over GST control); with ETV3L, 1.21 fold enrichment (6-mer frequency, TF over GST control); in the assay with ETS2 it was 1.29 fold enrichment (6-mer frequency, TF over GST control); in the assay with SPDEF, 1.26 fold enrichment (6-mer frequency, TF over GST control); in the assay with ETV7, 1.18 fold enrichment (6-mer frequency, TF over GST control); with ELF5, 1.23 fold enrichment (6-mer frequency, TF over GST control). In addition, the binding signal was 1.15 fold enrichment (6-mer frequency, TF over GST control) with ETV3 and 1.22 fold enrichment (6-mer frequency, TF over GST control) with ETV6.

For GCCACT, the binding signal with ERF is 1.16 fold enrichment (6-mer frequency, TF over GST control); with ETV3L, 1.07 fold enrichment (6-mer frequency, TF over GST control); in the assay with ETS2, 1.19 fold enrichment (6-mer frequency, TF over GST control); in the assay with SPDEF, 1.15 fold enrichment (6-mer frequency, TF over GST control); in the assay with ETV7, 1.12 fold enrichment (6-mer frequency, TF over GST control); with ELF5, 1.16 fold enrichment (6-mer frequency, TF over GST control). For the same sequence, the binding signal with ETV3 is 1.16 fold enrichment (6-mer frequency, TF over GST control); with ETV6, 1.21 fold enrichment (6-mer frequency, TF over GST control).

Consider CCCCGG, for which the binding signal with ERF is 1.34 fold enrichment (6-mer frequency, TF over GST control); with ETV3L it was 1.24 fold enrichment (6-mer frequency, TF over GST control); in the assay with ETS2, 1.17 fold enrichment (6-mer frequency, TF over GST control); in the assay with SPDEF it was 1.28 fold enrichment (6-mer frequency, TF over GST control); with ETV7, 1.18 fold enrichment (6-mer frequency, TF over GST control); with ELF5, 1.3 fold enrichment (6-mer frequency, TF over GST control). The binding signal in the assay with ETV3 is 1.43 fold enrichment (6-mer frequency, TF over GST control); with ETV6 it was 1.21 fold enrichment (6-mer frequency, TF over GST control).

As to ATTAAG, the binding signal with ERF was 1.16 fold enrichment (6-mer frequency, TF over GST control); with ETV3L, 1.09 fold enrichment (6-mer frequency, TF over GST control); in the assay with ETS2, 1.01 fold enrichment (6-mer frequency, TF over GST control); in the assay with SPDEF it was 1.13 fold enrichment (6-mer frequency, TF over GST control); in the assay with ETV7 it was 1.12 fold enrichment (6-mer frequency, TF over GST control); with ELF5, 1.02 fold enrichment (6-mer frequency, TF over GST control). The binding signal in the assay with ETV3 was 1.04 fold enrichment (6-mer frequency, TF over GST control); with ETV6, 1.11 fold enrichment (6-mer frequency, TF over GST control).
